Source: PubChem BioAssay AID1822 (The Scripps Research Institute Molecular Screening Center, 2009)
Hit rate of the full screen: of about 290,000 compounds, about 3,500 (1.2%) were called active.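 The calls were made as follows: active = inhibition above the campaign mean inhibition over all tested compounds plus 3 SD (cut at about 28% in these data); inactive = the rest.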 What follows is part of a selection rich in actives, with near analogues and random picks from the rest.

Each compound was assayed on M18 aspartyl aminopeptidase (Plasmodium falciparum 3D7) (assay: inhibition of P. falciparum M18 aminopeptidase – biochemical, QFRET, recombinant enzyme, primary screen (AID 1822;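 also: 0% = plate median of test compound wells and 100% = 2 mM ZnCl2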)). Settings: recombinant PfM18AAP, H-Glu-NHMec fluorogenic cleavage; at 7.35 µM; hits give high values.

Row | Compound | inhibition
1 | COc1cccc(N2C(=O)NC(=O)/C(=C\c3ccc([N+](=O)[O-])s3)C2=O)c1 | 9.11% (inactive)
2 | COc1cccc(N2C(=O)NC(=O)/C(=C\c3cn(C)c4ccccc34)C2=O)c1 | 31.5% (active)
3 | Cc1cccc(N2C(=O)NC(=O)/C(=C\c3cnn(-c4ccccc4)c3)C2=O)c1 | -3.93% (inactive)
4 | Cc1cccc(NC(=O)N2CC3CC(C2)c2cccc(=O)n2C3)c1 (stereo not given) | -2.4% (inactive)
5 | CCOc1ccc(-c2cc(C)[n+](CCN(CC)CC)c(-c3ccc(OCC)cc3)c2)cc1 | -4.54% (inactive)
